The target in this experiment is T1, GST-Dm-Relish (Drosophila melanogaster, UniProt Q94527 99-473).
T1 sequence: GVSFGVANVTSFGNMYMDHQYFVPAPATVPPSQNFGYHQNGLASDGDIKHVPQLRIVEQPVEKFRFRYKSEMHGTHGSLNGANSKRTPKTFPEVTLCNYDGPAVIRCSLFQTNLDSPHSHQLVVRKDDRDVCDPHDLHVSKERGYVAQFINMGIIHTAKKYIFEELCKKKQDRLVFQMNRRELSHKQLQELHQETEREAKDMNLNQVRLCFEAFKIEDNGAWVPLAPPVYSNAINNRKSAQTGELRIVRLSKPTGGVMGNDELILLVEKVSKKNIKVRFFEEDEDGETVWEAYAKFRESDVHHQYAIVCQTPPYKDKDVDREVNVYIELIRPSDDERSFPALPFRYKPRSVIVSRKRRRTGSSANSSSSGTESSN
Briefly: protein-binding microarray (PBM); PBM: ~300 nM protein, 6 mM HEPES pH 7.8, 80 mM KCl, 0.5 mM EDTA, 0.5 mM EGTA, 6% glycerol, 35 ng/ul poly-dIdC, 1% milk, 1 h, room temperature; Ap Aiptasia and Nv Nematostella (sea anemones) / Co Capsaspora / Aq Amphimedon (sponge) / Dm Drosophila / Hu human; RHD is the Rel homology domain; high values mean tight binding. As to conditions: dsDNA, one strand shown.
For “CCGATTAACATCAAAGAATTCCCTGATGTTAATCGGGTCTTGATTCGCTTGACGCTGCTG”, the binding signal is 5.42 z-score.

Consider “CCGATTAACATCAGGGGGTTTAATGATGTTAATCGGGTCTTGATTCGCTTGACGCTGCTG”, for which the binding signal turned out to be 7.87 z-score.

Sequence “CCGATTAACATCAAATTCCCCCCTGATGTTAATCGGGTCTTGATTCGCTTGACGCTGCTG” yielded a binding signal of 8.4 z-score.

As to “CCGATTAACATCACGAATCCCCCTGATGTTAATCGGGTCTTGATTCGCTTGACGCTGCTG”, the binding signal is 6.03 z-score.

“CCGATTAACATCACGGGGAATCCTGATGTTAATCGGGTCTTGATTCGCTTGACGCTGCTG”: the binding signal stood at 10 z-score.

Sequence “CCGATTAACATCAGGGAAAATAATGATGTTAATCGGGTCTTGATTCGCTTGACGCTGCTG” gave a binding signal of 2.1 z-score.

Sequence “CCGATTAACATCAGGGGACTTTATGATGTTAATCGGGTCTTGATTCGCTTGACGCTGCTG” yielded a binding signal of 8.18 z-score.

For the sequence “CCGATTAACATCACATTCCCCCCTGATGTTAATCGGGTCTTGATTCGCTTGACGCTGCTG”, the binding signal was 4.58 z-score.

For “CCGATTAACATCAACAAACCCCCTGATGTTAATCGGGTCTTGATTCGCTTGACGCTGCTG”, the binding signal was found to be 7.26 z-score.

“CCGATTAACATCAGGAAACCCCATGATGTTAATCGGGTCTTGATTCGCTTGACGCTGCTG” displayed a binding signal of 8.23 z-score.

On to “CCGATTAACATCAAATTCCCCCTTGATGTTAATCGGGTCTTGATTCGCTTGACGCTGCTG”, for which the binding signal stood at 8.62 z-score.

Take “CCGATTAACATCAAAATTTCCCATGATGTTAATCGGGTCTTGATTCGCTTGACGCTGCTG”: the binding signal turned out to be 4.56 z-score.

“CCGATTAACATCAGGCAACCCCCTGATGTTAATCGGGTCTTGATTCGCTTGACGCTGCTG” registered a binding signal of 6.58 z-score.

In turn, “CCGATTAACATCAAGGGTGGGAATGATGTTAATCGGGTCTTGATTCGCTTGACGCTGCTG” returned a binding signal of 1.66 z-score.

In the case of “CCGATTAACATCAGGGGAACAACTGATGTTAATCGGGTCTTGATTCGCTTGACGCTGCTG”, the binding signal came to 8.64 z-score.

“CCGATTAACATCACCGTTCCCCCTGATGTTAATCGGGTCTTGATTCGCTTGACGCTGCTG” gave a binding signal of 2.76 z-score.

On to “CCGATTAACATCAAAACATTCCCTGATGTTAATCGGGTCTTGATTCGCTTGACGCTGCTG”, for which the binding signal amounted to 3.87 z-score.

Regarding “CCGATTAACATCAGGGATTTTACTGATGTTAATCGGGTCTTGATTCGCTTGACGCTGCTG”, the binding signal is 7.1 z-score.

On to “CCGATTAACATCACGGGAGTCCCTGATGTTAATCGGGTCTTGATTCGCTTGACGCTGCTG”, for which the binding signal worked out at 8.97 z-score.

On to “CCGATTAACATCAAAATCCCCCATGATGTTAATCGGGTCTTGATTCGCTTGACGCTGCTG”, for which the binding signal came to 8.88 z-score.

Consider “CCGATTAACATCAAGGGAAATCCTGATGTTAATCGGGTCTTGATTCGCTTGACGCTGCTG”, for which the binding signal was 6.05 z-score.

For the sequence “CCGATTAACATCAGGGTAAACCCTGATGTTAATCGGGTCTTGATTCGCTTGACGCTGCTG”, the binding signal was found to be 5.92 z-score.

Consider “CCGATTAACATCAATCTTTCCCCTGATGTTAATCGGGTCTTGATTCGCTTGACGCTGCTG”, for which the binding signal is 3.33 z-score.

“CCGATTAACATCACGAATTTCCCTGATGTTAATCGGGTCTTGATTCGCTTGACGCTGCTG” had a binding signal of 2.13 z-score.

Sequence “CCGATTAACATCAGGACCTCCCCTGATGTTAATCGGGTCTTGATTCGCTTGACGCTGCTG” returned a binding signal of 5.19 z-score.

On to “CCGATTAACATCAGGGGATTTAATGATGTTAATCGGGTCTTGATTCGCTTGACGCTGCTG”, for which the binding signal was found to be 7.98 z-score.

Consider “CCGATTAACATCAAATTTCCCGTTGATGTTAATCGGGTCTTGATTCGCTTGACGCTGCTG”, for which the binding signal was 3.24 z-score.

As to “CCGATTAACATCATGGGGAAAAATGATGTTAATCGGGTCTTGATTCGCTTGACGCTGCTG”, the binding signal came out at 2.39 z-score.

In turn, “CCGATTAACATCAAAACCCCCCATGATGTTAATCGGGTCTTGATTCGCTTGACGCTGCTG” registered a binding signal of 9.53 z-score.

In turn, “CCGATTAACATCAAAGAAACCCCTGATGTTAATCGGGTCTTGATTCGCTTGACGCTGCTG” registered a binding signal of 6.23 z-score.

Regarding “CCGATTAACATCACGTACTTCCCTGATGTTAATCGGGTCTTGATTCGCTTGACGCTGCTG”, the binding signal turned out to be 7.92 z-score.

“CCGATTAACATCAGGATTACCCCTGATGTTAATCGGGTCTTGATTCGCTTGACGCTGCTG” came in with a binding signal of 4.19 z-score.

As to “CCGATTAACATCAACGAATTCCCTGATGTTAATCGGGTCTTGATTCGCTTGACGCTGCTG”, the binding signal was 2.28 z-score.

“CCGATTAACATCAGGGGGAGGAATGATGTTAATCGGGTCTTGATTCGCTTGACGCTGCTG” returned a binding signal of 2.99 z-score.

“CCGATTAACATCAGGGGTAAATATGATGTTAATCGGGTCTTGATTCGCTTGACGCTGCTG” showed a binding signal of 1.66 z-score.

Sequence “CCGATTAACATCAGGGAAGAACCTGATGTTAATCGGGTCTTGATTCGCTTGACGCTGCTG” registered a binding signal of 8.73 z-score.

As to “CCGATTAACATCAAAATTACCCATGATGTTAATCGGGTCTTGATTCGCTTGACGCTGCTG”, the binding signal amounted to 4.11 z-score.

As for “CCGATTAACATCAAATTCCCCCGTGATGTTAATCGGGTCTTGATTCGCTTGACGCTGCTG”, the binding signal was determined as 8.23 z-score.

“CCGATTAACATCAGGGGGATTACTGATGTTAATCGGGTCTTGATTCGCTTGACGCTGCTG” showed a binding signal of 9.03 z-score.

The values are drawn from paper PMC5700166.
